This is a sample that favours compounds with a hit; in the whole collection about 1.4% have one here.
Sa RN4220 lethal: S. aureus RN4220 growth inhibition | inhibition, % (test concentration not listed) | 330,000 compounds, 0.33% hits | OD600, 16 h; in the data active means inhibition above about 85%;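 further: plate controls were untreated cells for no effect and reference antibiotic for full effect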
Mtb hypoxia rep: inhibitors of hypoxia-regulated fluorescent reporter in Mycobacterium tuberculosis. fluorescence inhibition, % (concentration not given with the values). 300,000 compounds, 0.1% hits. M. tuberculosis hypoxia-regulated fluorescent reporter, fluorescence. AID 1159583; in the data active means fluorescence inhibition mostly above about 23%, no sharp cut-off; inactive means mostly below about 17%
SSB-PriA inh: blocks PriA binding to SSB C-terminal tail; AlphaScreen SSBct-PriA binding, biotinylated peptide; 430,000 compounds, 0.6% hits; inhibition, % at 33 µM; in the data active means inhibition mostly above about 37%, no sharp cut-off; inactive means mostly below about 20%;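 further: plate controls were negative control peptide for no effect and reference peptide for full effect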
CCHF vOTU inh-1: CCHFV vOTU protease inhibition | Pep-AMC fluorescence | inhibition, % at 11.5 µM | 370,000 compounds, 0.55% hits; further: 0% = vehicle wells with enzyme and 100% = no enzyme wells
ugtP null kill: growth inhibition of S. aureus ugtP deletion strain | S. aureus RN4220 ugtP deletion, OD600 growth, 16 h | 330,000 compounds, 0.54% hits | AID 1259309 | growth inhibition, % (concentration not given with the values); in the data active means growth inhibition above about 68%;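 further: plate controls were untreated wells for no effect and antibiotic for full effect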
CCHF vOTU inh-2: confirmation of CCHF virus vOTU protease inhibitors; shares compounds with CCHF vOTU inh-1; Recombinant CCHFV vOTU, Pep-AMC fluorescence; inhibition, % at 11.5 µM; 1,900 compounds, 17% hits; AID 686976
Starred values were filed as active, the others as inactive; / = not tested or not shown. Unless noted, no stated cut-off is given here; in the data, active means inhibition above about 30%; inactive means the rest.

SMILES	Sa RN4220 lethal	Mtb hypoxia rep	SSB-PriA inh	CCHF vOTU inh-1	ugtP null kill	CCHF vOTU inh-2
CC(=O)c1cc(O)c2ccccc2c1O	7	4	-2	37*	7	-9
O=C(O)CN1C(=O)/C(=C\c2ccccc2OCc2ccc(F)cc2)SC1=S	9	-11	0	35*	-18	7
Cc1c(-n2cc(C(=O)O)c(=O)c3cc(F)c(N4CCCC(O)C4)c(F)c32)c(=O)n(-c2ccccc2)n1C (centres undefined)	2	6	-18	-10	7	/
Cn1c2ccccc2c2cc(/C=N/NC(=O)c3cc(O)ccc3O)ccc21	/	/	/	51*	/	64*
O=C(c1ccccc1F)N1CCC(CSCc2ccco2)CC1	/	/	12	/	/	/
O=C(NN=Cc1ccc2c(c1)OCO2)C(=O)Nc1ccccc1Cl	-2	0	7	/	-1	/
CC(C)Cn1c(N)c(C(=O)COC(=O)c2c(O)c(Cl)cc(Cl)c2Cl)c(=O)n(C)c1=O	7	-2	-8	41*	-14	-5
CCCOc1ccc(N)cc1N	4	/	52*	85*	-6	22
C[C@H]1c2cccc(O)c2C(O)=C2C(=O)[C@]3(O)C(O)=C(C(N)=O)C(=O)[C@@H](N(C)C)C3[C@@H](O)C21 (some centres undefined)	/	/	/	4	/	/
CN1CCc2c(sc3c2c(=O)n(-c2ccccc2)c2nnc(SCc4ccc(F)cc4)n32)C1	7	7	-6	-3	18	/
COc1cc(CN)cc(OC)c1OC	/	/	-15	/	/	/
CN(CC(=O)Nc1ccc(F)cc1)C(=O)COC(=O)c1ccccc1	3	-2	-11	30*	5	-2
Cc1ccc(O)c(N=CC2=C(O)c3ccccc3C2=O)c1	14	6	28	31*	2	10
O=C(O)c1ccc(S(=O)(=O)/N=C2\C=C(Nc3ccccc3F)C(=O)c3ccccc32)cc1	34	8	/	122*	16	103*
C=CCN(CC=C)S(=O)(=O)c1ccc(C(=O)Nc2nc(-c3ccc(I)cc3)cs2)cc1	/	/	-9	/	/	/
CC1(Cc2cccc(C(F)(F)F)c2)C(=O)Nc2ccc(-c3ccc(F)c(Cl)c3)cc21 (centres undefined)	/	/	/	32*	/	-1
COC(=O)C1=C(C)Nc2ncnn2C1c1ccnn1C (centres undefined)	/	/	-18	/	/	/
c1cc2c3c(cccc3c1)NC1(CCCCC1)N2	6	10	18	30*	3	17
CCOc1ccc(S(=O)(=O)NCc2ccco2)c2ccccc12	6	5	12	32*	-8	-4
CN(CC(=O)Nc1ccccc1Cl)C(=O)C1CCN(S(=O)(=O)c2ccc3c(c2)OCCO3)CC1	3	7	2	17	1	/
O=C1NC[C@H](CCCCN2C[C@H](Cc3ccc(O)cc3)N(CC3CCCCC3)C(=O)C2=O)N(CCC2CCCCC2)C1=O	/	/	/	15	/	/
CCN1C(=O)NC2(CCN(C(=O)[C@H](C)Oc3ccccc3)CC2)C1=O	/	/	-16	/	/	/
C=CCCC[C@H]1OC(=O)[C@H](C)NC(=O)[C@H](C(C)C)NC(=O)[C@@H]2CCCN2C(=O)[C@H](Cc2ccccc2)OC(=O)[C@@H](C(C)C)N(C)C(=O)[C@H](C(C)C)NC(=O)C1(C)C	/	/	/	30*	/	6
CCOC(=O)CNC(=O)C1CN(S(C)(=O)=O)C1	/	/	3	/	/	/
O=S(=O)(NCCNc1ccc(Nc2ccccn2)nn1)c1ccccc1Cl	/	/	89*	/	/	/
Cc1ccc(NC(=O)N2CCN(c3ccc(-c4ccccc4C)nn3)CC2)cc1F	/	/	-5	/	/	/
CCOc1ccc(S(=O)(=O)NCCc2ccc(N3CCCC3)cc2)cc1F	/	/	18	/	/	/
COc1ccc2ccccc2c1C1CC(=O)N2CN(Cc3ccco3)CSC2=C1C#N (centres undefined)	-6	4	2	33*	9	22
CN(c1ccccc1)c1ccc(/C=C(\CCC(=O)O)c2nc3ccccc3s2)cc1[N+](=O)[O-]	26	9	39	36*	51	29
C=C1CCN(C(CC(C)C)C(=O)NCc2ccccc2)S(=O)(=O)c2ccccc21 (centres undefined)	14	18	/	/	1	/
